The results in this text go back to PubChem BioAssay (EPA / NIEHS).

By AC50 is commonly meant the midpoint of the concentration-response curve, whichever way the signal moves.

The source made the active and inactive calls. The calls were made as follows: active = hit-call score of the fitted dose curve at least 0.9, where 1 is the maximum; inactive = score below 0.9.

What all share (details): mRNA level, 48 h; actives raise or lower the signal
Read-out in assay [1]: Cytochrome P450 7A1 (Homo sapiens) (UniProt P22680)
Put plainly: LTEA_HepaRG_CYP7A1: Life Technologies and Expression Analysis (LTEA) Assay for Cytochrome P450 7A1 (CYP7A1) using HepaRG (AID 2283496). The method in brief: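 HepaRG, 48 h exposure, 8-pt half-log series from 100 uM, 0.5% DMSO vehicle, duplicates. Readout: TaqMan qRT-PCR mRNA vs three housekeeping genes; bidirectional curve fit against DMSO baseline.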

Read-out in assay [2]: Glutathione S-Transferase (GSTA2), GSTA2 (gene 2939)
Put plainly: LTEA_HepaRG_GSTA2: Life Technologies and Expression Analysis (LTEA) Assay for Glutathione S-Transferase (GSTA2) using HepaRG (AID 2283497). Summed up:
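GSTA2 transcript levels came from Fluidigm TaqMan qRT-PCR normalized to three housekeeping genes, fitted in both directions against DMSO. HepaRG cultures received chemicals for 48 h in serum-free induction medium (0.5% DMSO), 8 half-log concentrations up to 100 uM, duplicate.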

Read-out in assay [3]: Glutamate-cysteine ligase catalytic (GCLC), GCLC (gene 2729)
Kind of assay: LTEA_HepaRG_GCLC: Life Technologies and Expression Analysis (LTEA) Assay for Glutamate-cysteine ligase catalytic (GCLC) using HepaRG (AID 2283498). The method in brief:
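Expression by TaqMan qRT-PCR, normalized to three housekeeping genes (ACTB, GAPDH, POLR2A), with up- or down-regulation fitted against DMSO. HepaRG cells dosed in duplicate for 48 h with 8 half-log concentrations up to 100 uM, vehicle 0.5% DMSO.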

Read-out in assay [4]: growth arrest and DNA damage 45 (GADD45G), GADD45G (gene 10912)
Kind of assay: LTEA_HepaRG_GADD45G: Life Technologies and Expression Analysis (LTEA) Assay for growth arrest and DNA damage 45 (GADD45G) using HepaRG (AID 2283499). The method in brief: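 GADD45G transcript level by qRT-PCR (housekeeping-normalized: ACTB, GAPDH, POLR2A) after 48 h chemical treatment of a single HepaRG lot in serum-free induction medium; eight-point half-log series up to 100 uM in 0.5% DMSO, duplicates, up- or down-regulation scored.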

Read-out in assay [5]: Glutamate-cysteine ligase regulatory (GCLM), GCLM (gene 2730)
Kind of assay: LTEA_HepaRG_GCLM: Life Technologies and Expression Analysis (LTEA) Assay for Glutamate-cysteine ligase regulatory (GCLM) using HepaRG (AID 2283500). Summed up:
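GCLM expression quantified by qRT-PCR, normalized to three housekeeping genes, after 48 h chemical treatment of HepaRG cells in duplicate at 8 concentrations (top 100 uM, half-log steps, 0.5% DMSO). Changes fitted both directions against vehicle.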

Read-out in assay [6]: Glutathione S-transferase M3 (GSTM3), GSTM3 (gene 2947)
Put plainly: LTEA_HepaRG_GSTM3: Life Technologies and Expression Analysis (LTEA) Assay for Glutathione S-transferase M3 (GSTM3) using HepaRG (AID 2283501). Summed up:
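GSTM3 transcript levels came from Fluidigm TaqMan qRT-PCR normalized to three housekeeping genes, fitted in both directions against DMSO. HepaRG cultures received chemicals for 48 h in serum-free induction medium (0.5% DMSO), 8 half-log concentrations up to 100 uM, duplicate.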

Read-out in assay [7]: Heat shock 70 kDa protein 1 (HSPA1A), gene 3303
Kind of assay: LTEA_HepaRG_HSPA1A: Life Technologies and Expression Analysis (LTEA) Assay for Heat shock 70 kDa protein 1 (HSPA1A) using HepaRG (AID 2283502). The method in brief:
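HSPA1A expression measured by qRT-PCR with ACTB/GAPDH/POLR2A normalization; curves fitted in both directions relative to DMSO vehicle. Exposure: 48 h in HepaRG cells, duplicate 8-point half-log series from 100 uM, 0.5% DMSO, serum-free induction medium.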

Read-out in assay [8]: Hypoxia-inducible factor 1-alpha (Homo sapiens) (UniProt Q16665)
Put plainly: LTEA_HepaRG_HIF1A: Life Technologies and Expression Analysis (LTEA) Assay for Hypoxia-inducible factor 1 (HIF1A) Trancription factor using HepaRG (AID 2283503). The method in brief: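 HIF1A transcript level read by qRT-PCR (ACTB, GAPDH, POLR2A normalization) after 48 h chemical exposure of HepaRG cultures. Eight half-log concentrations, top 100 uM, 0.5% DMSO vehicle, duplicates; bidirectional curve fit against DMSO baseline.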

Read-out in assay [9]: 3-Hydroxy-3-Methylglutaryl-CoA Synthase 2 (HMGCS2), HMGCS2 (gene 3158)
Kind of assay: LTEA_HepaRG_HMGCS2: Life Technologies and Expression Analysis (LTEA) Assay for 3-Hydroxy-3-Methylglutaryl-CoA Synthase 2 (HMGCS2) using HepaRG (AID 2283504). The method in brief:
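Readout is HMGCS2 transcript by qRT-PCR, housekeeping-normalised (ACTB/GAPDH/POLR2A) and fitted bidirectionally against 0.5% DMSO. Differentiated HepaRG cells received chemicals 48 h, duplicate wells, eight half-log concentrations topping at 100 uM.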

Read-out in assay [10]: HGF (gene 3082)
Kind of assay: LTEA_HepaRG_HGF: Life Technologies and Expression Analysis (LTEA) Assay for Hepatocyte Growth Facto (HGF) using HepaRG (AID 2283505). The method in brief: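 HGF transcript was quantified by TaqMan qRT-PCR against three housekeeping genes after 48 h treatment of HepaRG cells. Exposure ran in duplicate over eight half-log steps topping at 100 uM in 0.5% DMSO vehicle.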

Read-out in assay [11]: Insulin Like Growth Factor 1 (IGF1), IGF1 (gene 3479)
Put plainly: LTEA_HepaRG_IGF1: Life Technologies and Expression Analysis (LTEA) Assay for Insulin Like Growth Factor 1 (IGF1) using HepaRG (AID 2283506). Summed up:
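Expression measured by TaqMan qRT-PCR on a Fluidigm array, with three housekeeping genes for normalisation, after 48 h treatment of HepaRG cells. Top concentration 100 uM with half-log steps, 0.5% DMSO vehicle, bidirectional fit.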

Read-out in assay [12]: Intercellular Adhesion Molecule 1 (ICAM1), ICAM1 (gene 3383)
Put plainly: LTEA_HepaRG_ICAM1: Life Technologies and Expression Analysis (LTEA) Assay for Intercellular Adhesion Molecule 1 (ICAM1) using HepaRG (AID 2283507). The method in brief:
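ICAM1 transcript levels measured by qRT-PCR, normalized to three housekeeping genes (ACTB, GAPDH, POLR2A), after 48 h chemical exposure of HepaRG cells. Duplicate eight-point half-log series from 100 uM in 0.5% DMSO; gain or loss fitted against vehicle.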

Read-out in assay [13]: Insulin-like growth factor-binding protein 1 (IGFBP1), IGFBP1 (gene 3484)
Put plainly: LTEA_HepaRG_IGFBP1: Life Technologies and Expression Analysis (LTEA) Assay for Insulin-like growth factor-binding protein 1 (IGFBP1) using HepaRG (AID 2283508). Summed up:
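Read-out is qRT-PCR transcript level normalized to three housekeeping genes, fitted in both directions against 0.5% DMSO. Differentiated HepaRG cells received eight half-log concentrations (top 100 uM) in duplicate for 48 h in serum-free induction medium.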

Read-out in assay [14]: Interleukin 6 Receptor (IL6R), IL6R (gene 3570)
Put plainly: LTEA_HepaRG_IL6R: Life Technologies and Expression Analysis (LTEA) Assay for Interleukin 6 Receptor (IL6R) using HepaRG (AID 2283510).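 As to AC50: differentiated human HepaRG liver cells in serum-free induction medium.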 The method in brief:
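IL6R transcript level by qRT-PCR after 48 h chemical exposure (8-point, half-log, max 100 uM, 0.5% DMSO vehicle) of HepaRG cells in serum-free induction medium. Normalized to three housekeeping genes; curves fitted in both directions relative to DMSO.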

Read-out in assay [15]: Potassium channel subfamily K member 1 (KCNK1), KCNK1 (gene 3775)
Put plainly: LTEA_HepaRG_KCNK1: Life Technologies and Expression Analysis (LTEA) Assay for Potassium channel subfamily K member 1 (KCNK1) using HepaRG (AID 2283511). The method in brief:
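KCNK1 transcript measured by TaqMan qRT-PCR against three housekeeping genes, after HepaRG cells were treated 48 h with eight half-log concentrations (top 100 uM, 0.5% DMSO). Curves fitted bidirectionally relative to vehicle.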

Read-out in assay [16]: Keratin 19 (KRT19), KRT19 (gene 3880)
Kind of assay: LTEA_HepaRG_KRT19: Life Technologies and Expression Analysis (LTEA) Assay for Keratin 19 (KRT19) using HepaRG (AID 2283512). Summed up: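 KRT19 transcript measured by TaqMan qRT-PCR, referenced to three housekeeping genes, after HepaRG cells received test chemicals for 48 h. Eight half-log concentrations, top 100 uM, 0.5% DMSO vehicle; increases and decreases both fitted.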

Read-out in assay [17]: JUN Transcription Factor, JUN (gene 3725)
Kind of assay: LTEA_HepaRG_JUN: Life Technologies and Expression Analysis (LTEA) Assay for JUN Transcription Factor using HepaRG (AID 2283513). Summed up: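 mRNA measured by TaqMan qRT-PCR after 48 h chemical exposure of HepaRG cultures; normalization to three housekeeping genes. Duplicate eight-point half-log curves from 100 uM in 0.5% DMSO; gain or loss fitted against DMSO baseline.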

Read-out in assay [18]: Lipase C (LIPC), LIPC (gene 3990)
Kind of assay: LTEA_HepaRG_LIPC: Life Technologies and Expression Analysis (LTEA) Assay for Lipase C (LIPC) using HepaRG (AID 2283514). The method in brief:
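LIPC expression was quantified by qRT-PCR against three housekeeping genes (ACTB, GAPDH, POLR2A). Differentiated human HepaRG cells received eight half-log doses (top 100 uM, 0.5% DMSO) in duplicate for 48 h; fitting bidirectional relative to DMSO.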

Read-out in assay [19]: Lipoprotein lipase (LPL), LPL (gene 4023)
Kind of assay: LTEA_HepaRG_LPL: Life Technologies and Expression Analysis (LTEA) Assay for Lipoprotein lipase (LPL) using HepaRG (AID 2283515). Summed up: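 LPL transcript levels quantified by TaqMan qRT-PCR against three housekeeping genes after 48 h chemical treatment of HepaRG cells. Eight-point half-log series from 100 uM in 0.5% DMSO, tested in duplicate; bidirectional fitting versus vehicle.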

Hypoxia-inducible factor 1-alpha (Homo sapiens), sequence (Q16665 whole entry, looked up): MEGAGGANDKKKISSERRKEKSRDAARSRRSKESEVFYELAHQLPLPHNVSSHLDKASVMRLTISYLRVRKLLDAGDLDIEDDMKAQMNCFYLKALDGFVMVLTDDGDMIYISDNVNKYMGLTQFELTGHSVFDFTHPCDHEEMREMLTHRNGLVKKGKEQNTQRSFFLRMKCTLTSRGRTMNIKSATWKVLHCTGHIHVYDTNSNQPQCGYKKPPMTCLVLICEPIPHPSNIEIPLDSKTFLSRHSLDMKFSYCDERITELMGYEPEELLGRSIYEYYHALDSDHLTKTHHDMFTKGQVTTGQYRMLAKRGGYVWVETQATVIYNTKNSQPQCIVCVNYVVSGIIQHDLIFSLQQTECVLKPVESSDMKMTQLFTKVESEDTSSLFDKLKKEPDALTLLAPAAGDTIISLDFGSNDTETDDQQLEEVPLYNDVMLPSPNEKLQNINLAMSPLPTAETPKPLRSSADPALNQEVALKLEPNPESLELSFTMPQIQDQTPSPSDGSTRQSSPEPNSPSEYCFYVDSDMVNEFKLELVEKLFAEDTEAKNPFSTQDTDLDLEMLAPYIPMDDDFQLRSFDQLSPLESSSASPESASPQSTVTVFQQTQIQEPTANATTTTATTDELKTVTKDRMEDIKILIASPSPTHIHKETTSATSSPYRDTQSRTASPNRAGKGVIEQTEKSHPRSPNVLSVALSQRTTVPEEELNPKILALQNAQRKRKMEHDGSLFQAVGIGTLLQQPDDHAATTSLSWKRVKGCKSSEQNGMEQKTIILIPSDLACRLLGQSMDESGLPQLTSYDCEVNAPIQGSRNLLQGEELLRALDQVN

Take `CCCOc1ccc(S(=O)(=O)N2CCN(CC)CC2)cc1-c1nc2c(CC)n(Cc3ccccn3)nc2c(=O)[nH]1`: the AC50 in assay [1] was 4.07 µM (active); in assay [4] it was 77.9 µM (active); in assay [7] it was 25.3 µM (active); in assay [11] it was 14.5 µM (active); in [13], 68.3 µM (active); in assay [19] it was 56.7 µM (active). The compound was classed as inactive in assay [2], in [3], in assay [5], in assay [6], in [8] and in assay [9]. For the same compound, the call in [10], in assay [12], in assay [14], in assay [15], in [16] and in assay [17] was inactive. The compound was classed as inactive in [18].
In the case of `Cn1cc[nH]c1=S`, the compound was called inactive in [1], in assay [2], in assay [3], in assay [4], in assay [5] and in [7]. For the same compound, the call in [9], in assay [11], in assay [12], in assay [13], in assay [14] and in assay [15] was inactive. For the same compound, the result in [16], in assay [17], in assay [18] and in [19] was inactive.
For the compound `C=CCc1cc(S(=O)(=O)c2ccc(O)c(CC=C)c2)ccc1O`, the half-maximal activity concentration (AC50) in [1] is 83.1 µM (active); in assay [2] it was 93.1 µM (active); in assay [3], 50 µM (active); in assay [7] it was 79 µM (active); in [8] it was 91.4 µM (active); in assay [9] it was 86.3 µM (active). For the same compound, the half-maximal activity concentration (AC50) in [10] is 79.5 µM (active); in [11] it was 83.5 µM (active); in assay [13], 79.6 µM (active); in assay [14], 75.9 µM (active); in assay [16], 50 µM (active); in [18], 84.9 µM (active). For the same compound, the AC50 in assay [19] was 93.4 µM (active). Further, the outcome in assay [4], in [5], in assay [12], in [15] and in [17] was inactive.
With `CCCCN1C(=O)[C@@H]([C@H](O)C2CCCCC2)NC(=O)C12CCN(Cc1ccc(Oc3ccc(C(=O)O)cc3)cc1)CC2`, the half-maximal activity concentration (AC50) is 2.15 µM (active) in assay [1]; 2.39 µM (active) in assay [2]; 2.25 µM (active) in [3]; 4.63 µM (active) in assay [4]; 1.8 µM (active) in [7]; 5.05 µM (active) in assay [9]. Further, the concentration at half-maximal activity (AC50) was 9.25 µM (active) in [10]; 9.61 µM (active) in [11]; 2.32 µM (active) in [12]; 2.45 µM (active) in assay [13]; 2.65 µM (active) in assay [14]; 391 nM (active) in [15]. Also, the concentration at half-maximal activity (AC50) in assay [18] is 3.67 µM (active); in assay [19] it was 1.71 µM (active). Moreover, the compound was classed as inactive in assay [5], in assay [8], in [16] and in [17].
